The record followed here is ChEMBL document CHEMBL5606458, “ASAP - ZIKV NS2B-NS3 protease fluorescence single point” (2024).

For the experiment, the target named is Nonstructural protein 3 (Zika virus) (UniProt A0A024AXB9).
[1] abbreviates: PRVABC59, Concentration 15.0 uM, Number of replicates 1.0.
The mark [2] stands for this setting: PRVABC59, Concentration 50.0 uM, Number of replicates 1.0.

In all, about 2,700 compounds went through this assay and about 160 (5.9%) showed an effect of 50% or more. Many of the other results were omitted from the sample, so strong results are more common in it than they were.

Sequence of Nonstructural protein 3 (Zika virus) (A0A024AXB9 as listed by the source): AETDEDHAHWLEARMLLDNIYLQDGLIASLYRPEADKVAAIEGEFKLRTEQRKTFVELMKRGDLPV

`CCN1CCN(c2ccc(NC(=O)c3cc(Cl)ccc3NS(=O)(=O)c3ccc(Oc4ccccc4Cl)cc3)cc2)CC1`: the inhibition (usually the relative decrease from the control value, in per cent) under setting [1] is 17.1%.

Turning to `CCN(CC)S(=O)(=O)c1ccc(NC(=O)c2cc(Cl)ccc2NS(=O)(=O)c2ccc(Oc3ccccc3Cl)cc2)cc1`, under setting [1], the inhibition is 27.6%.

Take `Cc1nccn1-c1ccc(NC(=O)c2cc(Cl)ccc2NS(=O)(=O)c2ccc(Oc3ccccc3Cl)cc2)cc1`: under setting [1], the inhibition was 43.8%.

As for `O=C(Nc1ccc(-n2cccn2)cc1)c1cc(Cl)ccc1NS(=O)(=O)c1ccc(Oc2ccccc2Cl)cc1`, the inhibition under setting [1] was determined as 71.5%.

Turning to `O=C(Nc1ccc(-n2ccnc2)cc1)c1cc(Cl)ccc1NS(=O)(=O)c1ccc(Oc2ccccc2Cl)cc1`, the inhibition under setting [1] came out at 63.6%.

Consider `O=C(NCc1cccc(-n2cccn2)c1)c1cc(Cl)ccc1NS(=O)(=O)c1ccc(Oc2ccccc2Cl)cc1`, for which the inhibition under setting [1] stood at 33.4%.

Consider `COc1ccc([C@@H](C)NC(=O)C2CCN(c3ccc(C=O)cc3)CC2)cc1OC`, for which, where the note is “PRVABC59, Concentration 10.0 uM, Number of replicates 1.0”, the inhibition amounted to 22.9%.

For `C[C@H](NC(=O)c1cc(Cl)ccc1NS(=O)(=O)c1ccc(Oc2ccccc2Cl)cc1)c1cccc(C(F)(F)F)c1`, the inhibition under setting [1] amounted to 39.3%.

Turning to `C[C@@H](CC(C)(C)c1ccccc1)NC(=O)c1cc(Cl)ccc1NS(=O)(=O)c1ccc(Oc2ccccc2Cl)cc1`, the inhibition under setting [1] is 18.2%.

Consider `O=C(N[C@H](c1ccccc1)[C@@H](O)c1ccccc1)c1cc(Cl)ccc1NS(=O)(=O)c1ccc(Oc2ccccc2Cl)cc1`, for which, under setting [1], the inhibition was determined as 45.7%.

For the molecule `O=C(N[C@H](c1ccccc1)C(F)(F)F)c1cc(Cl)ccc1NS(=O)(=O)c1ccc(Oc2ccccc2Cl)cc1`, the inhibition under setting [1] stood at 60.6%.

`CC(C)(C)[C@H](NC(=O)c1cc(Cl)ccc1NS(=O)(=O)c1ccc(Oc2ccccc2Cl)cc1)c1ccccc1`: the inhibition under setting [1] is 57.8%.

`C[C@H](NC(=O)c1cc(Cl)ccc1NS(=O)(=O)c1ccc(Oc2ccccc2Cl)cc1)c1ccccc1C(F)(F)F`: the inhibition under setting [1] stood at 42.7%.

Consider `Cc1cnccc1NC(=O)c1cccc(-n2cnnn2)c1`, for which the inhibition by setting is: (PRVABC59, Concentration 49.5 uM, Number of replicates 2.0, Standard deviation 4.148081450793093 %) -4.56%; (PRVABC59, Concentration 99.01 uM, Number of replicates 2.0, Standard deviation 2.8220872377424997 %) -2.1%; (PRVABC59, Concentration 198.0 uM, Number of replicates 2.0, Standard deviation 5.644174285824181 %) -3.31%.

For the molecule `O=Cc1ccc(N2CCC(C(=O)Nc3ccc(F)cc3Br)CC2)cc1`, under setting [2], the inhibition was 20.8%.

With `CCN(CCOc1ccccc1C)C(=O)C1CCN(c2ccc(C=O)cc2)CC1`, the inhibition under setting [2] was 25.1%.

In the case of `O=C(c1cc(Cl)ccc1NS(=O)(=O)c1ccc(Oc2ccccc2Cl)cc1)N1CCCN(c2ccc(C(F)(F)F)cn2)CC1`, the inhibition under setting [1] came out at 30%.

On to `CCN1CCOC[C@H]1C(=O)Nc1cc(Cl)cc(C(=O)NC(C)(C)CO)c1`, for which the inhibition runs as follows: (PRVABC59, Concentration 49.5 uM, Number of replicates 2.0, Standard deviation 1.425535849610213 %) -1.8%; (PRVABC59, Concentration 99.01 uM, Number of replicates 2.0, Standard deviation 1.345541763339264 %) -2.76%; (PRVABC59, Concentration 198.0 uM, Number of replicates 2.0, Standard deviation 3.0049064318797343 %) -3.73%.
